D1 allo mod: allosteric modulators of human D1 dopamine receptor. P21728. HEK293 D1, CRE-luciferase, dopamine EC30 potentiation; actives deviate in either direction. B-score at 10 µM. 58,000 compounds, 5.9% hits;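 active means luminescence count or its row- and column-corrected plate score outside the 99.7% band of the plate's sample wells, on either side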
FXIIa mix inh: blocks human factor XIIa in pooled compound mixtures; P00748; purified FXIIa, fluorogenic substrate; inhibition, % at 5 µM; 62,000 compounds, 0.2% hits; AID 684
hDAT+cocaine: modulates human dopamine transporter uptake under cocaine; LLC-PK1 hDAT cells, [14C]-dopamine uptake with cocaine IC80; actives deviate in either direction; B-score at 10 µM; 110,000 compounds, 1.3% hits; AID 449768;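 active means Z score or B-score, a plate-position-corrected score, falls beyond the plate's 99.7% confidence bounds, in either direction; inactive means both scores lie inside the 99.7% bounds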
Target sequence (Q01959 whole entry, looked up): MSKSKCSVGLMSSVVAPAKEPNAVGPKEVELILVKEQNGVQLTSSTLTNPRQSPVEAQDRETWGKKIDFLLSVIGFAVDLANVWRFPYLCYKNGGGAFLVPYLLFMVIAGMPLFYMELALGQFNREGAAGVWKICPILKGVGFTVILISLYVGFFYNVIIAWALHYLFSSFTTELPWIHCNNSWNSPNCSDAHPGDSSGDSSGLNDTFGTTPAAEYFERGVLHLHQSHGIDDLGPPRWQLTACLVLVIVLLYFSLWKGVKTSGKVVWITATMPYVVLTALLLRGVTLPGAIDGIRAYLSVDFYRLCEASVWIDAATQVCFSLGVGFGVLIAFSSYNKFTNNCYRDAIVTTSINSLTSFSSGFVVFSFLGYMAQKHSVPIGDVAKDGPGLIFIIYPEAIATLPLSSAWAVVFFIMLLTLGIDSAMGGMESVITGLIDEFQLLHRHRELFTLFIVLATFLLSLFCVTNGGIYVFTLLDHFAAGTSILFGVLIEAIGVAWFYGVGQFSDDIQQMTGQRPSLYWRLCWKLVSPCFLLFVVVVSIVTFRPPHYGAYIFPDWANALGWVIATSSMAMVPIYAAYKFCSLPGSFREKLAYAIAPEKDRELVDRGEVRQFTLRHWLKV
M1 antagonist: M1 muscarinic receptor (rat) antagonism; 64,000 compounds, 3.4% hits; P08482; AID 628; CHO-M1 cells, Fluo-4 calcium, ACh EC80 antagonist mode; hits give low values; B-score at 10 µM;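 active means calcium fluorescence response, raw or row-and-column corrected B-score, differing from the plate sample mean either way at a set confidence level, mostly lower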
FXIa mix inh: factor XIa (human) inhibition, mixture screen | P03951 | purified FXIa, fluorogenic substrate, pooled mixtures | inhibition, % at 5 µM | 62,000 compounds, 0.19% hits | AID 680;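 further: each value is inhibition by a whole ten-compound pool holding the compound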
M1 agonist: activates the M1 muscarinic receptor; 64,000 compounds, 3% hits; AID 626; B-score at 10 µM; CHO-M1 cells, Fluo-4 calcium fluorescence, agonist mode; hits give high values;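 active means fluorescence rise, raw or as B-score row- and column-corrected plate score, outside the 99.7% band of its plate's samples, either direction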
Hits are given with their value. Compounds with a hit are over-represented: about 7.4% of the library has one in this group of screens. Unless noted, no stated cut-off is given here; in the data, active means inhibition above about 20% (passing the limit was not always enough); inactive means the rest.

Screening O=C(Cn1nc(-c2ccccc2)ccc1=O)NCCN1CCN(c2cccc(Cl)c2)CC1 returned hDAT+cocaine inactive.
Screening CC(C)C(=O)NCCc1nc(-c2ccccc2Cl)no1 returned hDAT+cocaine inactive.
Cc1sc(NC(=O)c2ccco2)c(CN2CCN(c3ccccn3)CC2)c1C was read as D1 allo mod inactive, FXIIa mix inh inactive, hDAT+cocaine inactive, M1 antagonist inactive, FXIa mix inh 46 and M1 agonist inactive.
For O=C(CSc1nnnn1-c1cccc2c1CCCC2)N1CCOCC1 the results were FXIIa mix inh inactive, hDAT+cocaine inactive, M1 antagonist 2.7, FXIa mix inh inactive and M1 agonist inactive.
CCCn1c(=O)c(C(=O)Nc2ccncc2)c(O)c2ccccc21 was read as D1 allo mod inactive, FXIIa mix inh inactive, M1 antagonist inactive, FXIa mix inh inactive and M1 agonist inactive.
For C=CCn1cc(C(=O)NCCCOC)c(=O)c2cc(S(=O)(=O)N3CCC(C)CC3)ccc21 the results were D1 allo mod 4.1, FXIIa mix inh inactive, M1 antagonist inactive, FXIa mix inh inactive and M1 agonist inactive.
Screening O=C(CCCCCCN1C(=O)c2ccccc2C1=O)N1CCC(c2ccccc2)C1 (stereo not given) returned hDAT+cocaine 3.4.
`CCc1nn2c(=O)cc(N3CCN(c4cc(C)nc5ccccc45)CC3)nc2s1` gave D1 allo mod inactive, FXIIa mix inh inactive, hDAT+cocaine inactive, M1 antagonist inactive, FXIa mix inh inactive and M1 agonist inactive.
CCCCn1c(/N=C/c2cc(OC)ccc2O)nc2ccccc21 was read as D1 allo mod inactive, FXIIa mix inh inactive, hDAT+cocaine 2.7, M1 antagonist inactive, FXIa mix inh inactive and M1 agonist inactive.
COc1ccc(-c2nc(CSCC(=O)N3CCC(C(N)=O)CC3)c(C)o2)cc1OC was read as D1 allo mod inactive, FXIIa mix inh inactive, hDAT+cocaine inactive, M1 antagonist inactive, FXIa mix inh inactive and M1 agonist inactive.
Screening CC(=O)OCCNc1cc(N2CCN(C)CC2)c2noc3c2c1C(=O)c1ccccc1-3 returned D1 allo mod inactive, FXIIa mix inh inactive, hDAT+cocaine inactive, M1 antagonist inactive, FXIa mix inh inactive and M1 agonist inactive.
`Cn1c(C(=O)NCCCN2CCN(c3ccccc3F)CC2)cc2c(=O)n(C)c3ccccc3c21` gave D1 allo mod -2.6, FXIIa mix inh inactive, hDAT+cocaine inactive, M1 antagonist inactive, FXIa mix inh inactive and M1 agonist inactive.
COc1ccc(C(=O)NC(=O)Nc2cc(C)ccn2)cc1 was read as D1 allo mod -6, FXIIa mix inh inactive, hDAT+cocaine inactive, M1 antagonist inactive, FXIa mix inh inactive and M1 agonist inactive.
`CCOC(=O)C(C(=O)OCC)c1cc(Br)c2noc3c2c1C(=O)c1ccccc1-3` gave D1 allo mod inactive, FXIIa mix inh inactive, hDAT+cocaine inactive, M1 antagonist inactive, FXIa mix inh inactive and M1 agonist 788.
Screening COc1ccc(OC)c(S(=O)(=O)N2Cc3ccccc3CC2C(=O)Nc2nccs2)c1 (stereo not given) returned D1 allo mod inactive, FXIIa mix inh inactive, hDAT+cocaine inactive, M1 antagonist inactive, FXIa mix inh inactive and M1 agonist inactive.
Screening O=C(CSc1nnc(-c2csc3c2CCCC3)o1)Nc1ccccc1 returned D1 allo mod -2.28, FXIIa mix inh inactive, hDAT+cocaine inactive, M1 antagonist inactive, FXIa mix inh inactive and M1 agonist inactive.
For CC1CCN(C(=O)Cn2c(=O)n(Cc3ccc4c(c3)OCO4)c(=O)c3ccccc32)CC1 the results were FXIIa mix inh inactive, hDAT+cocaine inactive and FXIa mix inh inactive.
For COC(=O)c1ccc(C(=O)OC)c(N)c1 the results were D1 allo mod inactive, FXIIa mix inh inactive, hDAT+cocaine inactive, M1 antagonist inactive, FXIa mix inh inactive and M1 agonist inactive.
For COc1ccc(C2CC(c3ccccc3)Nc3nc(N)nn32)cc1 (stereo not given) the results were hDAT+cocaine 2.5, M1 antagonist inactive and M1 agonist inactive.
`CCN(CC)c1ccc2cc(C(=O)Nc3ccc(-n4cnnn4)c(OC)c3)c(=O)oc2c1` gave D1 allo mod inactive, FXIIa mix inh inactive, M1 antagonist inactive, FXIa mix inh inactive and M1 agonist 19.9.
`c1cncc(-c2nc3c4ccccc4nc(N4CCC(N5CCCCC5)CC4)n3n2)c1` gave D1 allo mod inactive, FXIIa mix inh inactive, M1 antagonist -6.7, FXIa mix inh inactive and M1 agonist inactive.
For Cc1ccc(-c2cc(C(F)F)n3ncc(C(=O)N4CCN5CCCC5C4)c3n2)cc1 (stereo not given) the results were D1 allo mod inactive, FXIIa mix inh inactive, hDAT+cocaine inactive, M1 antagonist inactive, FXIa mix inh inactive and M1 agonist inactive.
For COc1nc(N2CCCCCC2)nc(N2CCCCCC2)n1 the results were D1 allo mod inactive, FXIIa mix inh inactive, hDAT+cocaine inactive, M1 antagonist inactive, FXIa mix inh inactive and M1 agonist inactive.
For COC(=O)c1cc(CSc2nnc(-c3ccccc3)c(-c3ccccc3)n2)oc1C the results were D1 allo mod inactive, FXIIa mix inh inactive, hDAT+cocaine inactive, M1 antagonist inactive, FXIa mix inh inactive and M1 agonist inactive.

Bioassay records (PubChem BioAssay)
